For nine compounds, growth results are on record in PubChem BioAssay (NCI).

This is part of a sample that, as a whole, favours compounds with a hit. Of some 83,000 tested, about 20% had one in any assay.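 Growth was measured after 48 h exposure to one concentration of compound in 96-well plates. Values under 10 count as active.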 Values without a mark were called inactive. Activity calls are given as the source filed them.

Holding throughout (test): NCI-60 one-dose screen, 48 h (100 = growth as untreated, 0 = no growth, -100 = all killed)
For one experiment, the system named is HCT-15 colon. Particulars: 10 µM unless noted.
A further experiment concerns SNB-75 CNS. The following applies: 10 µM.
For a further experiment, the system named is SNB-19 CNS. The following applies: 10 µM unless noted.
For another experiment, the system named is U251 CNS. Particulars: 10 µM unless noted.
The next experiment deals with PC-3 prostate. Particulars: 10 µM unless noted.
The subject of a further experiment is SK-MEL-5 melanoma. Particulars: 10 µM unless noted.
The test system of another experiment is UACC-62 melanoma. Particulars: 10 µM unless noted.
For another experiment, the system named is LOX IMVI melanoma. The following applies: 10 µM unless noted.
Another experiment deals with SK-MEL-28 melanoma. The following applies: 10 µM unless noted.
A further experiment has as its system EKVX NSCLC. Particulars: 10 µM unless noted.
A further experiment concerns SN12C renal. Particulars: 10 µM unless noted.
The subject of the next experiment is UO-31 renal. Particulars: 10 µM unless noted.
The test system of a further experiment is TK-10 renal. Particulars: 10 µM unless noted.
The next experiment relates to ACHN renal. The following applies: 10 µM unless noted.
The next experiment has as its system CAKI-1 renal. The following applies: 10 µM unless noted.
For a further experiment, the system named is A498 renal. Particulars: 10 µM unless noted.
In another experiment the test system is CCRF-CEM leukemia. Particulars: 10 µM unless noted.
The next experiment deals with MOLT-4 leukemia. Particulars: 10 µM unless noted.
The next experiment has as its system SK-MEL-2 melanoma. The following applies: 10 µM unless noted.

`Nc1cccc(Cl)c1N`: the growth is 96.5% in the experiment on HCT-15 colon; 76.9% in the experiment with SNB-75 CNS; 116% with SNB-19 CNS; 110% with U251 CNS; 90.8% with PC-3 prostate; 104% in the experiment on SK-MEL-5 melanoma. In addition, the growth with UACC-62 melanoma is 108%; in the experiment with LOX IMVI melanoma, 86.6%; in the experiment with SK-MEL-28 melanoma, 119%; in the experiment on EKVX NSCLC it was 92%; with SN12C renal, 112%; in the experiment with UO-31 renal it was 71.2%. The growth with TK-10 renal is 93%; with ACHN renal it was 90.4%; with CAKI-1 renal, 96.4%; with A498 renal, 114%; with CCRF-CEM leukemia, 71%; with MOLT-4 leukemia, 93.1%.
On to `CNC(=S)NNC(=O)C1CC1`, for which the growth was 105% in the experiment on HCT-15 colon; 96.5% in the experiment with SNB-75 CNS; 106% in the experiment with SNB-19 CNS; 109% in the experiment on U251 CNS; 102% in the experiment with PC-3 prostate; 105% with SK-MEL-5 melanoma. Besides, the growth in the experiment with UACC-62 melanoma was 111%; in the experiment with LOX IMVI melanoma, 99.9%; in the experiment on SK-MEL-28 melanoma, 113%; with EKVX NSCLC it was 105%; in the experiment with SN12C renal, 109%; with UO-31 renal it was 77.5%. In addition, the growth in the experiment on TK-10 renal was 119%; in the experiment on ACHN renal, 106%; in the experiment on CAKI-1 renal it was 96%; in the experiment on CCRF-CEM leukemia, 97.3%; with MOLT-4 leukemia, 85.1%.
For the compound `CCCOC(=O)n1cccc1`, the growth in the experiment with HCT-15 colon is 107%; in the experiment on SNB-75 CNS, 75.4%; in the experiment with SNB-19 CNS, 100%; with U251 CNS, 107%; in the experiment on PC-3 prostate it was 91.6%; in the experiment on SK-MEL-5 melanoma, 109%. Further, the growth was 91.5% in the experiment with UACC-62 melanoma; 89.8% in the experiment on LOX IMVI melanoma; 116% with SK-MEL-28 melanoma; 118% with SK-MEL-2 melanoma; 99.7% in the experiment on EKVX NSCLC; 94.2% in the experiment on SN12C renal. In addition, the growth in the experiment with TK-10 renal is 110%; in the experiment with CAKI-1 renal, 108%; in the experiment on A498 renal, 106%; with CCRF-CEM leukemia it was 99.2%; in the experiment with MOLT-4 leukemia it was 117%.
As to `COc1cc(C2CC(c3ccc4c(c3)OCO4)=NN2C(C)=O)cc(OC)c1OC` (configuration not stated), the growth is 40.4% in the experiment on HCT-15 colon; -12.1% (active) in the experiment on SNB-75 CNS; 47.6% in the experiment with SNB-19 CNS; 28.2% in the experiment on U251 CNS; 43.8% with PC-3 prostate; 11.7% with SK-MEL-5 melanoma. The growth in the experiment with UACC-62 melanoma was 46.2%; in the experiment on LOX IMVI melanoma, 35.7%; in the experiment with SK-MEL-28 melanoma it was 52.7%; with SK-MEL-2 melanoma it was 28.5%; in the experiment on EKVX NSCLC it was 38.7%; with SN12C renal it was 46.3%. In addition, the growth was 38.2% with TK-10 renal; 2.4% (active) with CAKI-1 renal; 28.8% in the experiment on A498 renal; 16% in the experiment with CCRF-CEM leukemia; 36% in the experiment on MOLT-4 leukemia.
In the case of `CC1CCC(C)N(C)C1` (configuration not stated), the growth was 117% in the experiment on HCT-15 colon; 89.7% with SNB-75 CNS; 98.6% in the experiment on SNB-19 CNS; 107% in the experiment on U251 CNS; 87.5% in the experiment with PC-3 prostate; 107% with SK-MEL-5 melanoma. Besides, the growth in the experiment on UACC-62 melanoma was 99.7%; in the experiment on LOX IMVI melanoma, 95.9%; with SK-MEL-28 melanoma it was 107%; with EKVX NSCLC, 112%; in the experiment with SN12C renal it was 92.8%; in the experiment on UO-31 renal, 84.6%. Moreover, the growth is 102% in the experiment with TK-10 renal; 105% in the experiment on ACHN renal; 101% in the experiment on CAKI-1 renal; 76.5% in the experiment on A498 renal; 93.9% with CCRF-CEM leukemia; 92.5% in the experiment on MOLT-4 leukemia.
With `C=C1CCC2C3(C)COC(c4c(OC)cccc4OC)OC3CCC2(C)C1C/C=C1/C(=O)OCC1O` (configuration not stated), the growth in the experiment on HCT-15 colon was 48.3%; in the experiment with SNB-75 CNS, 50.8%; in the experiment on SNB-19 CNS, 77.3%; with U251 CNS, 35.4%; in the experiment with PC-3 prostate, 20.6%; in the experiment on SK-MEL-5 melanoma, 64.7%. Moreover, the growth in the experiment on UACC-62 melanoma is 58.9%; with LOX IMVI melanoma, 15.7%; with SK-MEL-28 melanoma it was 97.3%; in the experiment with SK-MEL-2 melanoma, 50%; in the experiment with EKVX NSCLC, 96.5%; in the experiment on SN12C renal it was 28.2%. Also, the growth in the experiment with UO-31 renal was 46.2%; with TK-10 renal it was 50.5%; in the experiment on CAKI-1 renal it was 172%; in the experiment with CCRF-CEM leukemia it was -33.1% (active); in the experiment with MOLT-4 leukemia it was 51.4%.
Turning to `Cc1ccc(S(=O)(=O)n2cc(C(=O)C(=O)N3CCOCC3)c3ccccc32)cc1`, the growth in the experiment on HCT-15 colon was 96.6%; with SNB-75 CNS, 104%; in the experiment on SNB-19 CNS, 99.5%; in the experiment with U251 CNS, 93.8%; in the experiment on PC-3 prostate, 67.5%; in the experiment with SK-MEL-5 melanoma, 88.1%. For the same compound, the growth with UACC-62 melanoma is 68.1%; with LOX IMVI melanoma, 83.9%; with SK-MEL-28 melanoma it was 117%; with SK-MEL-2 melanoma, 97%; with EKVX NSCLC, 88%; with SN12C renal it was 87.8%. Besides, the growth with UO-31 renal is 59.7%; in the experiment on TK-10 renal it was 94.6%; in the experiment with CAKI-1 renal, 80.1%; in the experiment with A498 renal, 118%; in the experiment with CCRF-CEM leukemia, 93.6%; in the experiment with MOLT-4 leukemia it was 81.5%.
Turning to `CN(C)c1ncnc2c1ccn2C1OC(CO)C(O)C1O` (configuration not stated), the growth with HCT-15 colon is 14.3%; with SNB-75 CNS, 27%; with SNB-19 CNS it was 73.8%; with U251 CNS, 97%; with PC-3 prostate it was 13%; with SK-MEL-5 melanoma it was 89.5%. Also, the growth was 93.4% with UACC-62 melanoma; 3.02% (active) with LOX IMVI melanoma; 82.5% in the experiment on SK-MEL-28 melanoma; 54.9% with SK-MEL-2 melanoma; 60.5% in the experiment on EKVX NSCLC; 17.8% with SN12C renal. Further, the growth in the experiment with UO-31 renal is 24.8%; with TK-10 renal, 40.9%; in the experiment on CAKI-1 renal, 34.7%; with A498 renal it was 68%; in the experiment with CCRF-CEM leukemia it was 10.7%; with MOLT-4 leukemia, 9% (active).
Take `COc1ccc(C(=O)NC(=O)Nc2cc3c(cc2F)/C(=C/c2[nH]c(C)c(CCC(=O)O)c2C)C(=O)N3)c(F)c1`: the growth in the experiment on HCT-15 colon was 28%; with SNB-75 CNS it was 9.65% (active); in the experiment on SNB-19 CNS, 20%; in the experiment on U251 CNS, 9.72% (active); in the experiment on PC-3 prostate, 22.6%; in the experiment on SK-MEL-5 melanoma it was 59.6%. The growth with UACC-62 melanoma was 31.3%; in the experiment with LOX IMVI melanoma it was 38.5%; with SK-MEL-28 melanoma, 44.4%; with SK-MEL-2 melanoma it was 22.1%; in the experiment on EKVX NSCLC, 65.3%; with SN12C renal, 27.6%. The growth in the experiment with UO-31 renal was 58.6%; with ACHN renal, 65.5%; in the experiment with A498 renal it was 12.3%; in the experiment on CCRF-CEM leukemia, 7.61% (active); with MOLT-4 leukemia it was 33.9%.
